Results from PubChem BioAssay (NCI).
This is part of a sample that, as a whole, favours compounds with a hit. Of some 83,000 tested, about 20% had one in any assay.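 Results are percent growth after 48 hours of single-concentration exposure. 100 means growth as in untreated cells, lower positive values show inhibition; negative values down to -100 show cell death.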 Active and inactive are the calls of the source. How the source made its calls: active means growth percent below 10; inactive means the rest.

Tests used:
Assay in all cases: NCI-60 one-dose screen, 48 h (100 = growth as untreated, 0 = no growth, -100 = all killed)
Details in all cases: 10 µM unless noted
SK-MEL-2 melanoma = tested on: SK-MEL-2 melanoma
EKVX NSCLC = tested on: EKVX NSCLC
SN12C renal = tested on: SN12C renal
UO-31 renal = tested on: UO-31 renal
ACHN renal = tested on: ACHN renal
CAKI-1 renal = tested on: CAKI-1 renal
A498 renal = tested on: A498 renal
CCRF-CEM leukemia = tested on: CCRF-CEM leukemia
MOLT-4 leukemia = tested on: MOLT-4 leukemia
TK-10 renal = tested on: TK-10 renal

Measured: growth

CN[C@@H]1C(OC2[C@H](O[C@H]3[C@H](O)[C@@H](O)[C@H](N=C(N)N)[C@@H](O)[C@@H]3N=C(N)N)OC(C)[C@]2(O)CO)OC(CO)C(O)C1O (stereo partly specified)
inactive: SK-MEL-2 melanoma 112% | EKVX NSCLC 113% | SN12C renal 108% | UO-31 renal 102% | ACHN renal 114% | CAKI-1 renal 107% | A498 renal 109% | CCRF-CEM leukemia 101% | MOLT-4 leukemia 92.7%

COc1cc(C2CC(c3ccc(C)cc3)=NN2C=O)ccc1OCCN(C)C (stereo unspecified)
inactive: SK-MEL-2 melanoma 98.4% | EKVX NSCLC 90.1% | SN12C renal 95.2% | UO-31 renal 64.5% | ACHN renal 100% | A498 renal 92.4% | CCRF-CEM leukemia 88.7% | MOLT-4 leukemia 77.8%

COc1cccc2c1C(=O)c1c(O)c3c(c(O)c1C2=O)C[C@@](O)(C(C)=O)C[C@@H]3O[C@H]1C[C@H](N)[C@H](O)[C@H](C)O1
active: SK-MEL-2 melanoma -82% | EKVX NSCLC -25% | SN12C renal 4.49% | UO-31 renal -64.7% | ACHN renal -23.1% | CAKI-1 renal -29.4% | CCRF-CEM leukemia -25.1% | MOLT-4 leukemia -17.8%

COc1cnc2c(c1)C(=O)c1c-2n(CCCNC(C)C)c(=O)c2cc(F)ccc12
active: SK-MEL-2 melanoma -5.42% | EKVX NSCLC -20.8% | SN12C renal -4.41% | UO-31 renal -89.9% | ACHN renal -69.4% | A498 renal -89% | CCRF-CEM leukemia -1.1% | MOLT-4 leukemia -22.9%

CNCCCn1c2c(c3ccc(F)cc3c1=O)C(=O)c1cc(OC)cnc1-2
active: SK-MEL-2 melanoma -9.66% | EKVX NSCLC -13.2% | SN12C renal 6.91% | UO-31 renal -89.3% | ACHN renal -57.2% | A498 renal -87.6% | CCRF-CEM leukemia 1.24% | MOLT-4 leukemia -19.8%

COc1cc(/C=C2\SC(N3CCCCC3)=NC2=O)ccc1OCCCCCCOc1ccc(/C=C2\SC(N3CCCCC3)=NC2=O)cc1OC
active: SK-MEL-2 melanoma 2.01% | CAKI-1 renal 4.5% | A498 renal 7.57% | CCRF-CEM leukemia 1.05% | MOLT-4 leukemia 7.46%
inactive: EKVX NSCLC 31.4% | SN12C renal 25.3% | UO-31 renal 33.5% | ACHN renal 23.1%

COc1cnc2c(c1)C(=O)c1c-2n(CCCN2CCNCC2)c(=O)c2cc(F)ccc12
active: SK-MEL-2 melanoma -17.1% | SN12C renal 7.67% | UO-31 renal -50.1% | ACHN renal -78.1% | A498 renal -25.7% | CCRF-CEM leukemia -1.3% | MOLT-4 leukemia -16.2%
inactive: EKVX NSCLC 18.7%

O=C(O)c1ccc2cccnc2c1O
active: SK-MEL-2 melanoma 4.77% | SN12C renal 7.06% | ACHN renal 7.69% | CAKI-1 renal 4.24%
inactive: EKVX NSCLC 18.8% | TK-10 renal 13.2% | A498 renal 13.6% | CCRF-CEM leukemia 10.3% | MOLT-4 leukemia 11.2%

O=c1c2ccccc2c2nccn2c2cc(Cl)ccc12
inactive: SK-MEL-2 melanoma 81.5% | EKVX NSCLC 83.2% | SN12C renal 112% | TK-10 renal 137% | ACHN renal 138% | CAKI-1 renal 75.2% | A498 renal 77.9% | CCRF-CEM leukemia 34%
active: MOLT-4 leukemia -54.9%

O=C1C(=O)c2c(nc3ccc(Cl)cn23)-c2ccccc21
active: SK-MEL-2 melanoma -90.2% | EKVX NSCLC -95.6% | SN12C renal -100% | TK-10 renal -86.3% | ACHN renal -100% | CAKI-1 renal -95.4% | A498 renal -100% | CCRF-CEM leukemia -49.6% | MOLT-4 leukemia -94.5%

CN(C)c1ccc(-c2nc3ncc(Br)cc3o2)cc1
inactive: SK-MEL-2 melanoma 92.1% | EKVX NSCLC 78.4% | SN12C renal 98.2% | TK-10 renal 140% | ACHN renal 99.9% | CAKI-1 renal 109% | A498 renal 79.8% | CCRF-CEM leukemia 77.1% | MOLT-4 leukemia 81%

COc1ccc2c(c1)sc1nc(-c3ccc(N(C)C)cc3)cn12
inactive: SK-MEL-2 melanoma 88.6% | EKVX NSCLC 101% | SN12C renal 123% | TK-10 renal 132% | ACHN renal 135% | CAKI-1 renal 86.2% | A498 renal 111% | CCRF-CEM leukemia 71.2% | MOLT-4 leukemia 76.7%

COc1cccc(N2CCN(c3cccc(C)n3)CC2)c1
inactive: SK-MEL-2 melanoma 94% | EKVX NSCLC 106% | SN12C renal 105% | TK-10 renal 123% | ACHN renal 108% | CAKI-1 renal 82.4% | A498 renal 93.9% | MOLT-4 leukemia 101%

COc1cc(/C=C/C(=O)c2c(C)n([O-])c3ccc(Cl)cc3[n+]2=O)cc(OC)c1OC
inactive: SK-MEL-2 melanoma 61.8% | EKVX NSCLC 65.8% | SN12C renal 80.1% | TK-10 renal 103% | ACHN renal 79.6% | CAKI-1 renal 107% | A498 renal 98.2%
active: CCRF-CEM leukemia -34.2% | MOLT-4 leukemia -34.8%

Cc1csc(C#Cc2cncc(O)c2)n1
inactive: SK-MEL-2 melanoma 108% | EKVX NSCLC 110% | SN12C renal 102% | TK-10 renal 121% | ACHN renal 117% | CAKI-1 renal 93.8% | A498 renal 103% | MOLT-4 leukemia 105%
active: CCRF-CEM leukemia -8.24%

Cc1cc(C(=O)Nc2ccc3cc(CN4CCOCC4)ccc3n2)c(C)n1-c1ccccc1
active: CCRF-CEM leukemia 8.79% | MOLT-4 leukemia -17.4%
inactive: SK-MEL-2 melanoma 16.6% | EKVX NSCLC 44.9% | SN12C renal 73% | TK-10 renal 70.4% | ACHN renal 50.5% | CAKI-1 renal 49.7% | A498 renal 79.8%

COP(=O)(OC)C(c1ccc(O)cc1)(c1ccc(O)cc1)c1ccc(O)cc1
inactive: SK-MEL-2 melanoma 101% | EKVX NSCLC 113% | SN12C renal 105% | TK-10 renal 124% | ACHN renal 103% | CAKI-1 renal 94.9% | A498 renal 98.7% | MOLT-4 leukemia 94.3%
active: CCRF-CEM leukemia 5.74%

Nc1ccccc1C#Cc1ccccc1C#Cc1ccc(OCCCCCCOc2ccc(C#Cc3ccccc3C#Cc3ccccc3N)cc2)cc1
active: CCRF-CEM leukemia -59.7%
inactive: SK-MEL-2 melanoma 103% | EKVX NSCLC 89.3% | SN12C renal 99.4% | TK-10 renal 141% | ACHN renal 102% | CAKI-1 renal 91.6% | A498 renal 116% | MOLT-4 leukemia 103%

COc1cnc2c(c1)C(=O)c1c-2n(CCCNC2=NCCS2)c(=O)c2cc(F)ccc12
active: ACHN renal 6.18% | A498 renal -52.4% | CCRF-CEM leukemia 0.88% | MOLT-4 leukemia 0.0786%
inactive: SK-MEL-2 melanoma 90.7% | EKVX NSCLC 67.5% | SN12C renal 36.7% | UO-31 renal 15.9%

CCN(CC)CCNCC(=O)Oc1ccc(/C=C/C(=O)CC(=O)/C=C/c2ccc(OC(=O)CNCCN(CC)CC)c(OC)c2)cc1OC
active: EKVX NSCLC 5.1% | SN12C renal 4.14% | CCRF-CEM leukemia -30.5% | MOLT-4 leukemia 0.439%
inactive: SK-MEL-2 melanoma 10.7% | TK-10 renal 50.3% | ACHN renal 16.8% | CAKI-1 renal 22% | A498 renal 51%

Cc1cnc2nc(-c3ccc(N(C)C)cc3)cn2c1
inactive: SK-MEL-2 melanoma 101% | EKVX NSCLC 91.7% | SN12C renal 103% | TK-10 renal 97.6% | ACHN renal 112% | CAKI-1 renal 108% | A498 renal 107% | CCRF-CEM leukemia 83.3% | MOLT-4 leukemia 91.9%

Cn1cc(NC(=O)Nc2cc(C(=O)O)n(C)c2)cc1C(=O)O
inactive: SK-MEL-2 melanoma 97.8% | EKVX NSCLC 114% | SN12C renal 89.6% | TK-10 renal 107% | ACHN renal 104% | CAKI-1 renal 99.3% | A498 renal 109% | CCRF-CEM leukemia 103% | MOLT-4 leukemia 85.9%

C=C1CCC2C(C)(COC(=O)CC)C(OC(=O)CC)CCC2(C)C1C/C=C1/C(=O)OCC1OC(=O)CC (stereo unspecified)
active: SN12C renal 0.261% | TK-10 renal 1.32% | ACHN renal -90.7% | CCRF-CEM leukemia -25.5% | MOLT-4 leukemia -11%
inactive: SK-MEL-2 melanoma 19.1% | EKVX NSCLC 85.1% | CAKI-1 renal 19.2% | A498 renal 81.4%

N#Cc1c(NC(=O)c2ccco2)[n+]([O-])c2cc(Cl)c(Cl)cc2[n+]1[O-]
active: MOLT-4 leukemia 1.53%
inactive: SK-MEL-2 melanoma 89.9% | EKVX NSCLC 82.4% | SN12C renal 94.1% | TK-10 renal 163% | ACHN renal 110% | CAKI-1 renal 134% | A498 renal 109%

Cc1ccc2nc3c(n2c1)C(=O)C(=O)c1ccccc1-3
active: SK-MEL-2 melanoma -55.6% | EKVX NSCLC -89.6% | SN12C renal -71.7% | TK-10 renal -62.4% | ACHN renal -77.1% | CAKI-1 renal -83% | A498 renal -96.4% | CCRF-CEM leukemia -12.8% | MOLT-4 leukemia -70.8%

O=C(CSc1ncc(-c2ccccc2)n1-c1ccccc1)Nc1ccc(-c2nc3ccccc3s2)cc1
inactive: SK-MEL-2 melanoma 80.6% | EKVX NSCLC 103% | SN12C renal 71.2% | TK-10 renal 44.2% | ACHN renal 102% | CAKI-1 renal 87.4% | A498 renal 107% | CCRF-CEM leukemia 83.8% | MOLT-4 leukemia 66.6%

COc1cnc2c(c1)C(=O)c1c-2n(CCCn2ccnc2)c(=O)c2cc(F)ccc12
active: SK-MEL-2 melanoma -19.1% | UO-31 renal -77.5% | ACHN renal -72.6% | A498 renal -84.4% | CCRF-CEM leukemia -0.897% | MOLT-4 leukemia -23.9%
inactive: EKVX NSCLC 11.4% | SN12C renal 12.4%

COc1cc(/C=C/C(=O)CC(=O)/C=C/c2ccc(OC(=O)CCNC34CC5CC(CC(C5)C3)C4)c(OC)c2)ccc1OC(=O)CCNC12CC3CC(CC(C3)C1)C2
active: CCRF-CEM leukemia -23.5% | MOLT-4 leukemia -25.1%
inactive: SK-MEL-2 melanoma 11.7% | EKVX NSCLC 21.6% | SN12C renal 23.8% | TK-10 renal 70% | ACHN renal 79.2% | CAKI-1 renal 49.1% | A498 renal 83.4%

CCCCCN(CCCCC)CCCNc1c2c(nc3ccc(Cl)cc13)CCCC2
inactive: SK-MEL-2 melanoma 13.4% | EKVX NSCLC 50.7% | SN12C renal 49.9% | TK-10 renal 31.5% | ACHN renal 40.8% | CAKI-1 renal 26.6% | A498 renal 38.4% | CCRF-CEM leukemia 27% | MOLT-4 leukemia 27.8%

N#Cc1ccccc1C#Cc1ccccc1C#Cc1ccc(OCCCCCCOc2ccc(C#Cc3ccccc3C#Cc3ccccc3C#N)cc2)cc1
inactive: SK-MEL-2 melanoma 98.3% | EKVX NSCLC 111% | SN12C renal 104% | TK-10 renal 147% | ACHN renal 109% | CAKI-1 renal 116% | A498 renal 113% | MOLT-4 leukemia 103%
active: CCRF-CEM leukemia 3.16%
